The structures appear in SMILES notation. About 79,000 compounds went through this panel and 15% of them were active in at least one assay; those are over-represented in the sample as a whole. Unmarked numbers belong to inactive results. Activity calls are given as the source filed them. Cut-off read from the data, not from the text of the source: active = growth inhibition above about 70%; inactive = the rest.

This test in a line: NCI Yeast Anticancer Drug Screen. Data for the cln2 rad14 strain (AID 165).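 Note: 0% = growth equal to vehicle treated cultures.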 Conditions: S. cerevisiae cln2 rad14 strain, at 50.0 µM, stronger effect = higher value. The procedure:
Growth inhibition of yeast strains with defined genetic alterations is measured as a screen for potential anti-cancer activity. Selected strains with alterations in DNA damage repair or cell cycle control were exposed to compounds and growth inhibition was measured relative to vehicle treated controls. The strain used in this assay is cln2 rad14
With `CC(=O)OC(C)C1(C)CCC2CCCC(C)(C)C2C1` (stereo not given), the growth inhibition is 0.7%. For `CC1SC2(C(=O)N(CN3CCCCC3)c3ccccc32)N(c2ccccc2)C1=O` (stereo not given), the growth inhibition is -0.8%.

Turning to `Nc1ccc(CCCCc2nc(N)nc(N)c2-c2ccc(Cl)c(Cl)c2)cc1`, the growth inhibition was 9.1%. Under `Cc1cc(N(CCC#N)CCC#N)ccc1/C=C1N=C(/C=C/c2ccccc2)OC(=O)N\1` stands -10.1%.

In the case of `C[C@H]1C[C@](C)(CO)Oc2oc3ccccc3c(=O)c21`, the growth inhibition is 4.75%.

In the case of `O=C(Nc1ccccc1)Oc1ccc(/C=N/Sc2cccc([N+](=O)[O-])c2)cc1`, the growth inhibition is 21.2%. Under `Nc1ccc(I)cc1` stands -20.8%. Under `Cc1nc(/N=C(/N)N(C)C)[nH]c(=O)c1C` stands 3.7%; under `CC1(O)/C=C\C=C(\CO)C2CC(C)(C)C2(O)CC1` (stereo not given), -4.5%. Under `CCSc1sc(=Nc2ccc(N=c3sc(C)c(SC)s3)cc2)sc1-c1ccc(C)cc1` stands -39.1%. As for `COc1ccc(C2C3=C(CC(C)(C)CC3=O)Oc3cc4c(cc32)OCO4)cc1` (stereo not given), the growth inhibition is -0.45%.

As to `CN(C)Cc1cc(C(=O)O)ccc1O`, the growth inhibition is -29%. As for `O=C(Nc1ccccc1)O/N=C(/c1ccccc1)c1cccnc1`, the figure is -3.3%; as for `c1ccc(N=C(N2CCCC2)N(CCN2CCCC2)c2ccccc2)cc1`, 1.35%; as for `COc1cc(/C=C/C=C(C(=O)O)C(=O)O)cc(OC)c1OC`, -11.4%.

For `CC1OCOC1C1OCOCC1OC(=O)c1ccccc1` (stereo not given), the growth inhibition was -14.8%.

Take `O=C(c1ccc(Cl)cc1)N(C(=S)N1CCN(c2ccccc2)CC1)c1ccccc1`: the growth inhibition was -6.3%. Under `O=C1CC=NC(=S)N1` stands 7.95%; under `Cc1cccn(C)c1=O`, 2.15%; under `CC(C)(C)C1=CC(=C(c2ccc(-c3c4nc(c(-c5ccc(C(=C6C=C(C(C)(C)C)C(=O)C(C(C)(C)C)=C6)c6cc(C(C)(C)C)c(O)c(C(C)(C)C)c6)cc5)c5ccc([nH]5)c(-c5ccc(C(=C6C=C(C(C)(C)C)C(=O)C(C(C)(C)C)=C6)c6cc(C(C)(C)C)c(O)c(C(C)(C)C)c6)cc5)c5nc(c(-c6ccc(C(=C7C=C(C(C)(C)C)C(=O)C(C(C)(C)C)=C7)c7cc(C(C)(C)C)c(O)c(C(C)(C)C)c7)cc6)c6ccc3[nH]6)C=C5)C=C4)cc2)c2cc(C(C)(C)C)c(O)c(C(C)(C)C)c2)C=C(C(C)(C)C)C1=O`, -38.6%.

Take `CCCCCCCCC(Br)C(Br)CCCCCCCC(=O)N(CCCC)CCCC` (stereo not given): the growth inhibition was -5.45%. On to `CCCC(=O)OCC(C)(C)COC(=O)CCC`, for which the growth inhibition is 3.5%. Under `CC1(C)OC(C(O)CO)C(C2COC(=S)O2)O1` (stereo not given) stands 33.5%; under `O=[N+]([O-])c1ccc(S(=O)(=O)Nc2ccccc2-c2ccccc2)cc1`, 98.2% (active). Under `C=CCNC(=S)Nc1cccc(O)c1` stands -31.8%; under `CCN(CC)CCNCc1ccc(Cl)cc1`, 6.15%; under `Cc1cc(Sc2ccc(Cl)cc2)nc(Sc2ccc(Cl)cc2)c1C#N`, -20.6%.

`CC(C)(CO)NCC(O)CS(=O)(=O)O` (stereo not given): the growth inhibition was -61%. As for `Nc1c([N+](=O)[O-])cc(F)cc1C(F)(F)F`, the figure is -14.9%. As to `CC1=CCCC(C)(C)C1/C=C/C(C)=N/NC(=O)Nc1ccccc1` (stereo not given), the growth inhibition was -8.85%. On to `Nc1ncnc2c1ncn2C(=O)NC12CC3CC(CC(C3)C1)C2`, for which the growth inhibition was 18.1%. As for `N#Cc1[nH]cnc1O`, the figure is 7.7%; as for `C/C=C(/C)C(=O)O[C@H]1CC[N+]2([O-])CC=C(COC(=O)[C@@](O)([C@H](C)OC)C(C)(C)O)[C@H]12` (stereo not given in full), 7.5%; as for `CC(=O)Oc1ccc(C2CC(=O)N(CCN(C)C)C2=O)cc1` (stereo not given), -6.35%.

Regarding `CCCC(=O)c1ccc2c(ccc(=O)n2C)c1`, the growth inhibition was 38.1%. As for `COC(=O)C(C(=O)C(=O)Nc1cccc(OC)c1)c1cnc2ccccc2n1` (stereo not given), the figure is 21.2%; as for `CCO[C@H]1OC(=O)[C@@H]2C(c3ccc(F)cc3)=NO[C@H]12`, 2.7%; as for `N#Cc1ccc(NC(=NCC(=O)O)Nc2ccc3ccccc3c2)cc1`, 25.8%. As for `CCCCS(=O)(=O)C[N+](C)(CC)CC`, the figure is -6.85%; as for `COc1cc(C=O)ccc1OC(=O)Nc1cccc(Cl)c1C`, 1.9%.

The record behind these values is PubChem BioAssay (NCI).
